Source: PubChem BioAssay (Fisher Drug Discovery Resource Center)
Sampled rows, rich in hits. Any-hit rate of the full collection: about 0.24%.
hcGAS inh = Primary biochemical luminescence assay for human cyclic GMP-AMP synthase inhibitors | Q8N884 | recombinant h-cGAS, ATP depletion, Kinase-Glo luminescence | inhibition, % at 12.5 µM | 290,000 tested, 0.081% active | AID 1259398, 2018
Target sequence (Q8N884 whole entry, looked up): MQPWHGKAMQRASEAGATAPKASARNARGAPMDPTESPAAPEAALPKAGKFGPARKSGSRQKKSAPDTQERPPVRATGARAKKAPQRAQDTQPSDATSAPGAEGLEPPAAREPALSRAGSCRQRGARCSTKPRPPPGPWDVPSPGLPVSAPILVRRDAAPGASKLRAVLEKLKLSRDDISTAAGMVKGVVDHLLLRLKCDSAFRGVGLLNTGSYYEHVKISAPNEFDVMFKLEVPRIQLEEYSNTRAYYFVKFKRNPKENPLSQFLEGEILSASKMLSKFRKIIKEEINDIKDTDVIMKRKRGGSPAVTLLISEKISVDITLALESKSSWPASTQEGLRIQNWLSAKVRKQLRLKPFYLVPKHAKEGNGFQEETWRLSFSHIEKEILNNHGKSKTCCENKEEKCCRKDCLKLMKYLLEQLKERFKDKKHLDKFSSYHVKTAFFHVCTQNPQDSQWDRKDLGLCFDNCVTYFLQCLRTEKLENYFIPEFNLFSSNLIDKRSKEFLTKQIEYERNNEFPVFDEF
mcGAS inh = cyclic GMP-AMP synthase inhibitors, mouse, primary biochemical chemiluminescence | Q8C6L5 | recombinant cGAS, Kinase-Glo ATP depletion luminescence | inhibition, % at 12.5 µM | 160,000 tested, 0.15% active | AID 1259399, 2018
NPYLR7 agonist = agonists of mosquito NPYLR7 receptor, primary screen, cell-based, Aedes aegypti, calcium fluorescence, mosquito biting behavior | HEK293T NPYLR7/Galpha15, GCaMP6s calcium fluorescence | activation, % at 10 µM | 270,000 tested, 0.15% active | AID 1259423, 2018; in the data active = activation above about 40%
Numbers stand for hits; 0 = inactive; - = no result given; ! = a repeat was not active. Cut-off read from the data, not from the text of the source, unless noted: active = inhibition above about 40%; inactive = the rest.

SMILES | hcGAS inh | mcGAS inh | NPYLR7 agonist
N#C/C(=C\c1ccc(O)c(O)c1)C(=O)Nc1ccccc1 | 0 | 0 | 147
N#CC(C#N)=Cc1cn[nH]c1-c1cc2ccccc2o1 | 0 | 46.0 | 0
Cc1cccc2[nH]c(CCN(C)C(=O)CC3C(=O)NCCN3CC(C)C)nc12 (configuration not stated) | 0 | - | 0
COc1cc(C=C2COc3ccccc3C2=O)ccc1OCc1ccccc1 | 0 | 0 | 0
C=C(NN=c1sc2ccccc2n1C)c1cccc(C(F)(F)F)c1 | 0 | - | 0
CCN1C(=O)/C(=C/c2ccc(N(C)C)cc2)SC1=S | 0 | 0 | 0
Cc1c(N=Cc2cc(Br)c(Br)o2)c(=O)n(-c2ccccc2)n1C | 0 | 0 | 0
CO[C@@]1(NC(=O)C2SC(=C(C(N)=O)C(=O)O)S2)C(=O)N2C(C(=O)O)=C(CSc3nnnn3C)CS[C@@H]21 (some centres not stated) | 0 | - | 0
Nc1ncn([C@@H]2O[C@H](CO)[C@@H](O)[C@H]2O)c(=O)n1 | 0 | 0 | 46.4!
Nc1nc(Cl)nc2c1ncn2[C@@H]1O[C@H](CO)[C@H](O)C1O (some centres not stated) | 0 | 0 | 97.1
CC(C)(C)c1ccc(/C=C2\SC(=S)NC2=O)cc1 | 0 | 0 | 0
O=C(NCCN1CCCCC1)c1cc2n(n1)CCN(Cc1cccc(C(F)(F)F)c1)C2=O | 0 | 46.5 | 0
CC(=O)N(CCN(C)C)Cc1cc(NC(=O)C(C)C)ccc1N(C)C | 0 | 0 | 0
Cc1nn(C)cc1CN(C)C(=O)CC(c1ccccc1)c1ccccc1 | 0 | - | 0
O=C(NCc1cccc(F)c1F)c1ccc(-c2cc(-c3cccc4c3OCCO4)[nH]n2)cc1 | 0 | 105 | -
O=C1NC(=S)SC1=Cc1cc(Cl)c2c(c1)OCO2 | 0 | 0 | 0
C=CCNC(=O)NC1CCN(c2ccccc2C(=O)NCCOC)CC1 | 0 | 0 | 0
CC1CCCN(c2cc(C(=O)NCc3ccccc3F)c3ccccc3n2)C1 (configuration not stated) | 0 | 0 | 0
COc1cc(C=C(C#N)S(=O)(=O)c2cc(Cl)ccc2Cl)cc(Br)c1O | 0 | - | 66
CCN1/C(=C\C(=C2\C(=O)N(C)C(=S)N2C)c2ccccc2)Sc2ccccc21 | 0 | - | 0
CC(C)Oc1c(-c2ccco2)c(=O)c1=O | 65.8 | - | 0
C=CCNC(=O)c1ccccc1N1CCC(NC(=O)COC)CC1 | 0 | 54.5 | 0
OC[C@H]1O[C@@H](n2cnc3c(NC4CCCC4)ncnc32)C(O)[C@H]1O (some centres not stated) | 0 | 0 | 0
N#Cc1cccc(C(=O)N2CCN(C(c3ccccc3)c3ccc(Br)cc3)CC2)c1 (configuration not stated) | 0 | 0 | 42
Cc1ccc(-n2c(-c3ccccc3F)n[nH]c2=S)cc1 | 0 | - | 0
SMILES | hcGAS inh | mcGAS inh | NPYLR7 agonist
Brc1cc2c(cc1CSc1nnnn1C1CC1)OCCO2 | 0 | - | 0
CCOc1ccc(S(=O)(=O)Nc2cc(Sc3ncn[nH]3)c(O)c3ccccc23)cc1 | 0 | 0 | 0
O=C(CN(CCCN1CCOCC1)C(=O)NCc1ccccc1)N(Cc1ccc2c(c1)OCO2)Cc1ccco1 | 0 | 0 | 0
COc1cc(C=C(C#N)S(=O)(=O)c2ccc(F)cc2)cc(OC)c1OC | 0 | - | 0
COc1ccc(C)cc1NC(=O)Cn1cnc2cc(Cl)ccc2c1=O | 0 | - | 0
CC(=O)Oc1cccc(C(=O)N2CCC(c3cn(C)c4ccc(C)cc34)CC2)c1C | 0 | 0 | 0
CN(C)CC(NC(=O)c1ccc(Br)o1)c1ccccc1 (configuration not stated) | 0 | - | 0
O=C1NC(=S)N/C1=C\c1cc(Br)c(O)c(Br)c1 | 0 | 0 | 0
O=C1NC(=S)S/C1=C/C=C/c1ccccc1 | 0 | 0 | 0
O=C(NCc1cccnc1Oc1ccccc1F)c1cccc2c1OCC2 | 0 | 0 | 0
Cc1cccc(NS(=O)(=O)c2c(C)nn(C)c2Cl)c1C(=O)O | 0 | - | 0
Cc1[nH]c2ccc(CNC(=O)c3ccccc3N(C)S(C)(=O)=O)cc2c1C | 0 | - | 0
COc1ccc(CCN2C3CCC2CC(NC(=O)C24CC[C@@](C)(C(=O)O2)C4(C)C)C3)cc1OC (some centres not stated) | 0 | 0 | 0
CCOc1cc2c(cc1C=C(C#N)C#N)OC(C)C2 (configuration not stated) | 0 | - | 95
CCN1C(=O)/C(=C\C=C2/Sc3ccccc3N2CC)N(c2ccccc2)C1=S | 0 | 0 | 0
CCOc1cc2c(cc1N)OC(C)C2 (configuration not stated) | 0 | 0 | 0
NS(=O)(=O)c1ccc(NC(NC(=O)c2ccco2)C(=O)c2ccc(Cl)cc2)cc1 (configuration not stated) | 0 | - | 44.7
Cc1ccc2nc(Cn3cc(C(F)(F)F)cc(Cl)c3=O)cc(=O)n2c1 | 0 | - | 0
O=C(NCCN1CCCC1)c1cc2n(n1)CCN(Cc1ccccc1C(F)(F)F)C2=O | 0 | 0 | 0
O=C(c1nccc2ccccc12)N1CCN(CC2CCCC2)CC1 | 0 | - | 126
COc1ccc(C=CC(=O)c2ccc(I)cc2)cc1O | 0 | 0 | 0
CCC(C)NC(=O)CN(C)C(=O)c1csc(Nc2cccc(C(F)(F)F)c2)n1 (configuration not stated) | 0 | 0 | -
Fc1ccccc1C1NCCc2cc3c(cc21)OCCO3 (configuration not stated) | 0 | - | 0
CN(Cc1ccc(-c2ccc(Cl)cc2)o1)C(=O)CCl | 0 | 49.8 | 0
COc1ccc(C=Nc2ccc(C)cc2O)c2ccccc12 | 0 | - | 0
SMILES | hcGAS inh | mcGAS inh | NPYLR7 agonist
O=C(O)CN1C(=O)/C(=C\c2ccc(I)cc2)SC1=S | 0 | 0 | 0
O=c1cc(-c2ccccc2)oc2cc(O)cc(O)c12 | 0 | 0 | 0
CSc1ccccc1NC(=O)c1cccc2cccnc12 | 0 | - | 0
Clc1cc2c(c(CSc3nnnn3-c3ccccc3)c1)OCOC2 | 72 | 0 | 0
CC1Oc2ccccc2OC1C(=O)NCCOc1ccc2ccccc2c1 (configuration not stated) | 0 | - | 0
Nc1c2ccccc2nc2ccccc12 (tested in a mixture with another compound) | 54.5 | - | 0
O=C(Sc1cccc2cccnc12)c1ccccc1Cl | 59.8 | 43.9 | 0
CCOC=C(C#N)c1nc(C)cs1 | 0 | - | 84
Clc1cc2c(c(CSc3nnc(-c4ccccc4)o3)c1)OCOC2 | 0 | 0 | 0
Cc1nc(Sc2nnc3ccccn23)c2c3c(sc2n1)CCCC3 | 0 | 0 | 43
CC1CCCC(N(C)Cc2ccn(C)c(=O)c2)C1 (configuration not stated) | 0 | - | 0
